The supplement of paper PMC13380429

Test system: Vero E6 infected with SARS-CoV-2
Test: inhibition of SARS-CoV-2 cytopathic effect; higher = more antiviral protection, active = above 15
Conditions: 48 h

Measured: inhibition of SARS-CoV-2 cytopathic effect

COc1cc2c(cc1OCCCN1CCCC1)N=C(N)C21CCC1
inactive: 1 nM -1.51% | 8.33 nM 0.76% | 100 nM 0.57% | 833.33 nM 1.84% | 10000 nM 1.55%

COCCN1CCC(C(=O)NO)(S(=O)(=O)c2ccc(Oc3ccc(OC(F)(F)F)cc3)cc2)CC1
inactive: 1 nM 3.42% | 8.33 nM 2.45% | 100 nM 2.99% | 833.33 nM 3.32% | 10000 nM 1.34%

C=C[C@](C)(O)CC[C@@H]1[C@@]2(C)CCCC(C)(C)[C@@H]2CC[C@@]1(C)O [sclareol]
inactive: 1 nM 0.36% | 8.33 nM -0.46% | 100 nM -0.66% | 833.33 nM -1.37% | 10000 nM -4.46%

CN(C)CCN(Cc1cccs1)c1ccccn1 [methapyrilene]
inactive: 1 nM -0.83% | 8.33 nM -2.49% | 100 nM -1.39% | 833.33 nM -3.33% | 10000 nM -1.68%

N#Cc1c(N)nc(SCC(N)=O)c(C#N)c1-c1ccc(OCC2CC2)cc1
inactive: 1 nM 4.36% | 8.33 nM 2.85% | 100 nM 2.51% | 833.33 nM 10.1% | 10000 nM 12.1%

CCc1cc2c(cc1CC)CC(NC[C@H](O)c1ccc(O)c3[nH]c(=O)ccc13)C2 [indacaterol]
inactive: 1 nM -4.02% | 8.33 nM -0.7% | 100 nM -0.83% | 833.33 nM -1.99% | 10000 nM -2.01%

COc1ccc2c3c1O[C@H]1C[C@@H](O)C=C[C@@]31CCN(C)C2 [galantamine]
inactive: 1 nM 0.63% | 8.33 nM 3.15% | 100 nM 2.16% | 833.33 nM 2.11% | 10000 nM 0.3%

CC[N+](CC)(CC)CCOc1ccc(/C=C/c2ccccc2)cc1
inactive: 1 nM -0.65% | 8.33 nM 1.39% | 100 nM 2.2% | 833.33 nM 1.89% | 10000 nM 7.99%

Cc1cc(NC(=O)Nc2ccc(N(C)C)cc2)c2cc(F)cc(F)c2n1
inactive: 1 nM -0.11% | 8.33 nM 0.56% | 100 nM 1.66% | 833.33 nM 3.02% | 10000 nM 4.9%

O=C(NCc1ccc(Oc2ccccc2)cc1)c1nc(-c2cc(Br)c(O)c(Br)c2)no1
inactive: 1 nM -1.01% | 8.33 nM -0.54% | 100 nM 0% | 833.33 nM 0.07% | 10000 nM 0.36%

CN1c2cc3c(cc2N=C(c2ccc(C(=O)O)cc2)c2ccccc21)C(C)(C)CCC3(C)C
inactive: 1 nM 4.92% | 8.33 nM 2.01% | 100 nM -1.76% | 833.33 nM 0.01% | 10000 nM -7.42%

CC/C(=C(/CC)c1ccc(O)cc1)c1ccc(O)cc1 [diethylstilbestrol]
inactive: 1 nM -1.15% | 8.33 nM -2.29% | 100 nM -2.18% | 833.33 nM 3.59% | 10000 nM 6.76%

CC(C)N(CCNC(=O)CN1CCCC1=O)C(C)C [pramiracetam]
inactive: 1 nM -3.32% | 8.33 nM -1.27% | 100 nM 0.57% | 833.33 nM 3.04% | 10000 nM 0.12%

CCOC(=O)c1ncn2c1[C@@H]1CCCN1C(=O)c1cc(OC)ccc1-2
inactive: 1 nM -0.88% | 8.33 nM 0.22% | 100 nM 0.35% | 833.33 nM -0.77% | 10000 nM 0.55%

CC(C)(C)CCN1C[C@@H]2[C@@H](CNC(=O)c3cc(Cl)cc(Cl)c3)[C@@H]2C1
inactive: 1 nM 2.47% | 8.33 nM 2.05% | 100 nM 1.76% | 833.33 nM 2.2% | 10000 nM -10.4%

CC[C@]12CCCN3CCc4c(n(c5ccccc45)C(=O)C1)[C@@H]32 [vinburnine]
inactive: 1 nM -4.83% | 8.33 nM -3.72% | 100 nM -1.1% | 833.33 nM 0.35% | 10000 nM -0.52%

CC(C)=CCC/C(C)=C/CC/C(C)=C/CCC(=O)OC/C=C(\C)CCC=C(C)C [geranyl-farnesylacetate]
inactive: 1 nM -0.32% | 8.33 nM 0.94% | 100 nM -2.76% | 833.33 nM 0.87% | 10000 nM 1.54%

Cc1ccc(S(=O)(=O)NC2c3ccccc3Oc3ccccc32)cc1
inactive: 1 nM -5.59% | 8.33 nM -2.13% | 100 nM -2.17% | 833.33 nM -6.38% | 10000 nM -2.38%

CC(C)N(CCC(=O)c1ccc2ccccc2c1)Cc1ccccc1
inactive: 1 nM 0.32% | 8.33 nM -1.41% | 100 nM 1.13% | 833.33 nM 3.16% | 10000 nM 3.92%

NCC(CC(=O)O)c1ccccc1 (stereo not given) [fenigam]
inactive: 1 nM -0.57% | 8.33 nM 0.98% | 100 nM 0.48% | 833.33 nM -0.72% | 10000 nM 1.87%

CCC(CC)O[C@@H]1C=C(C(=O)O)C[C@H](N)[C@H]1NC(C)=O [oseltamivir-carboxylate]
inactive: 1 nM -1.71% | 8.33 nM 0.87% | 100 nM 0.49% | 833.33 nM 1.32% | 10000 nM -0.82%

CC(Cc1ccc(O)cc1)NCC(O)c1cc(O)cc(O)c1 (stereo not given) [fenoterol]
inactive: 1 nM 2.01% | 8.33 nM 0.82% | 100 nM 2.19% | 833.33 nM 2.52% | 10000 nM 0.86%

COc1c(C)cnc(Cn2cc(C#CCC(C)(C)O)c3c(Cl)nc(N)nc32)c1C
inactive: 1 nM 2.11% | 8.33 nM 1.52% | 100 nM -1.98% | 833.33 nM 0.61% | 10000 nM -7.6%

COC1=C(OC)C(=O)C(CCCCCCCCCCO)=C(C)C1=O [idebenone]
inactive: 1 nM -0.23% | 8.33 nM -3.04% | 100 nM -0.1% | 833.33 nM 0.64% | 10000 nM 0.26%

O=C1NC(c2ccccc2)(c2ccccc2)C(=O)N1COP(=O)(O)O [fosphenytoin]
inactive: 1 nM 2.33% | 8.33 nM 4.09% | 100 nM 13.5% | 833.33 nM 1.24% | 10000 nM -0.44%

Nc1nc(Nc2ccccc2)nc2c1ncn2[C@@H]1O[C@H](CO)[C@@H](O)[C@H]1O
inactive: 1 nM 2.4% | 8.33 nM 4.07% | 100 nM 1.9% | 833.33 nM 1.06% | 10000 nM -2.77%

O=C(O)CNC(=O)C1C(=O)N(C2CCCCC2)C(=O)N(C2CCCCC2)C1=O [daprodustat]
inactive: 1 nM -0.26% | 8.33 nM 1.23% | 100 nM 2.21% | 833.33 nM 2.38% | 10000 nM -0.29%

Cc1c(CN2CCN(C(=O)[C@H](C)O)CC2)sc2c(N3CCOCC3)nc(-c3cnc(N)nc3)nc12
inactive: 1 nM -0.71% | 8.33 nM 0.05% | 100 nM 0.57% | 833.33 nM -5.06% | 10000 nM -12.7%

Cc1ccc(C(=O)C(C)CN2CCCCC2)cc1 (stereo not given) [tolperisone]
inactive: 1 nM -0.13% | 8.33 nM -1.26% | 100 nM -0.59% | 833.33 nM -1.06% | 10000 nM 0.32%

O=c1ccc2ccc(O)c(O)c2o1 [daphnetin]
inactive: 1 nM -1.96% | 8.33 nM 2.35% | 100 nM -2.13% | 833.33 nM 4.54% | 10000 nM 2.15%

COc1cc2c(cc1O)CC[C@@H]1[C@@H]2CC[C@]2(C)[C@@H](O)CC[C@@H]12 [2-methoxyestradiol]
inactive: 1 nM -3.17% | 8.33 nM 0.66% | 100 nM -1.13% | 833.33 nM -1.83% | 10000 nM -4.59%

CCn1nc(C(=O)O)c(=O)c2cc3c(cc21)OCO3 [cinoxacin]
inactive: 1 nM 0.52% | 8.33 nM -0.24% | 100 nM 0.19% | 833.33 nM 0.12% | 10000 nM -1.09%

CCN1CCCC1=O [1-ethyl-2-pyrrolidone]
inactive: 1 nM -1.68% | 8.33 nM 2.91% | 100 nM 3.54% | 833.33 nM -0.7% | 10000 nM -2.48%

OC(c1ccccc1)C1CCN(CCc2ccccc2)CC1 (stereo not given)
inactive: 1 nM -0.21% | 8.33 nM 1.17% | 100 nM -0.64% | 833.33 nM -0.54% | 10000 nM 0.25%

CO[C@@]1(NC(=O)C2SC(=C(C(N)=O)C(=O)O)S2)C(=O)N2C(C(=O)O)=C(CSc3nnnn3C)CS[C@@H]21 (stereo not given in full) [cefotetan]
inactive: 1 nM 0.97% | 8.33 nM 1.11% | 100 nM 2.32% | 833.33 nM -0.94% | 10000 nM 0.24%

CC(=O)O[C@H]1CC[C@@]2(C)C(=CC[C@@H]3[C@@H]2CC[C@]2(C)C(c4cccnc4)=CC[C@@H]32)C1 [abiraterone-acetate]
inactive: 1 nM -0.73% | 8.33 nM 0.99% | 100 nM -0.37% | 833.33 nM -1.43% | 10000 nM -0.75%

Cn1cncc1[C@@](N)(c1ccc(Cl)cc1)c1ccc2c(c1)c(-c1cccc(Cl)c1)cc(=O)n2C [tipifarnib]
inactive: 1 nM 0.24% | 8.33 nM 0.1% | 100 nM 1.79% | 833.33 nM 2.2% | 10000 nM -9.4%

CC(C)c1cc(-c2ccc(F)c3ccccc23)nc(N)n1
inactive: 1 nM 0.6% | 8.33 nM 1.62% | 100 nM -1.61% | 833.33 nM -3.71% | 10000 nM -2.34%

CCCCC[C@H](O)/C=C/[C@H]1[C@H](O)CC(=O)[C@@H]1CCCCCCC(=O)O [alprostadil]
inactive: 1 nM 1.09% | 8.33 nM 3.65% | 100 nM 0.04% | 833.33 nM -3.27% | 10000 nM 0.55%

C[C@@H]1CCCN1CCc1cc2cc(-c3ccc(C#N)cc3)ccc2o1
inactive: 1 nM -2.35% | 8.33 nM -2.18% | 100 nM 1.55% | 833.33 nM -0.35% | 10000 nM 4.34%

CC1=C(/C=C/C(C)=C/C=C/C(C)=C/C(=O)O)C(C)(C)CCC1 [tretinoin]
inactive: 1 nM 1% | 8.33 nM -1.08% | 100 nM -0.09% | 833.33 nM 2.67% | 10000 nM 7.6%
